Assay results as given in PubChem BioAssay AID624416 (The Scripps Research Institute Molecular Screening Center, 2012).
Out of some 360,000 compounds screened, about 1,500 (0.42%) were called active. This is one part of a sample in which actives are shown more often than they occur. Unmarked numbers belong to inactive results. Cut-off read from the data, not from the text of the source: active = inhibition above about 8.5%; inactive = the rest.

System: HIV-1 gp120 / PG9 antibody interaction
Test: binders of HIV-1 gp120 antibody PG9, primary screen, biochemical, TR-FRET (AID 624416)
Details: TR-FRET gp120-PG9 antibody binding; at 6.7 µM; hits give high values

SMILES	inhibition
Cc1ccc(-n2c(SCC(=O)NCCC3=CCCCC3)nc3n[nH]c(C)c3c2=N)cc1Cl	35.7% (active)
Cc1ccc(-n2ncc3c(=O)n(-c4ccc(C)c(C)c4)c(-c4ccco4)nc32)cc1	9.24% (active)
COc1ccc(CNC(=O)c2cc(C(=O)C3CC3)c[nH]2)cc1	-0.91%
CN1CCCc2nc(-c3ccccc3)ccc21	-1.37%
O=C(COc1ccc2c3c(c(=O)oc2c1)CCCC3)NCC(O)c1ccccc1 (centres undefined)	0.6%
CC(C)(C)C(c1nc2ccccc2[nH]1)n1c(Cc2csc3ccccc23)nc2ccccc21 (centres undefined)	3.67%
CCN(CC)S(=O)(=O)c1ccc2[nH]cc(C(=O)NCCc3ccccc3)c(=O)c2c1	-0.32%
CCc1c(-c2ccccc2OC)ncn1CCc1ccccc1OC	0.74%
CN1C(=O)C2CC(O)C(SC3CC4C(=O)N(C)C(=O)C4CC3O)CC2C1=O (centres undefined)	0.46%
Cc1[nH]c2ccccc2c1SCC(=O)Nc1nccs1	-0.77%
Cc1ccc(-n2c(SCC(=O)N3CCC(C(=O)O)CC3)nc3ccccc3c2=O)cc1C	-0.77%
COC(=O)C1=CN(Cc2ccc(OC)cc2)C=C(C(=O)OC)C1c1ccc(O)c(OC)c1	-1.15%
CCOC(=O)Cc1csc(NC(=O)CSc2nnc(-c3cccnc3)n2Cc2ccco2)n1	-0.33%
O=C(Nc1c(Cl)c(C2CC2)nn1-c1ccccc1)C(Cl)(Cl)Cl	0.67%
N#C/C=C1\Sc2ccccc2C(=O)N1CC(=O)N1CCN(S(=O)(=O)c2ccccc2)CC1	16.5% (active)
CCOc1cc(C2C(C(=O)c3ccco3)=C(O)C(=O)N2Cc2ccccc2)ccc1O (centres undefined)	0.36%
C=CCn1c(=NC(=O)c2ccc(S(=O)(=O)N3CCCC3)cc2)sc2cc(NC(C)=O)ccc21	13% (active)
COc1cccc(CC(=O)N2CCN(C(=O)C(=O)c3cccc(C(F)(F)F)c3)CC2)c1	0.18%
CCCc1nc(SCC(=O)Nc2ccc(S(=O)(=O)N(C)C)cc2)c2ccccc2n1	27% (active)
CCCn1c(N)c(C(=O)CSc2nc3ccccc3c(=O)n2-c2ccc(OC)cc2)c(=O)[nH]c1=O	-1.09%
COc1ccc(NC(=O)N(C)C[C@@H]2OCCCC[C@@H](C)Oc3ccc(NC(=O)NC4CCCCC4)cc3C(=O)N([C@H](C)CO)C[C@@H]2C)cc1	-0.95%
COc1ccc2ccccc2c1CNc1nnnn1C	0.54%
Cc1cc(N2CCN(C(=O)OC(C)(C)C)C[C@H]2C)ccc1N1CCN(Cc2ccccc2)[C@H](C)C1	-1.9%
Cc1nc(NC(=O)CCC(=O)O)sc1C(=O)N(C)C	0.5%
